JMJD2A Tudor inh: inhibitors of human JMJD2A Tudor domain; hit rate 4.4% among 390,000; AlphaScreen JMJD2A-Tudor / H3K4me3 peptide binding; Potency, µM (highest dose often 114 µM), usual class: inhibitors; AID 504339; note: nearly all actives have a fitted effect of over 50% in size
BAZ2B block: blocks human BAZ2B | Q9UIF8 | hit rate 4.4% among 360,000 | Potency, µM (top dose mostly 114 µM), usual class: inhibitors | AlphaScreen BAZ2B-H3K14Ac peptide displacement; note: nearly all actives have a fitted effect of over 60% in size
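BAZ2B (50 nM) with biotin-H3(5-23)K14Ac peptide (50 nM) in PBS pH 7.4, 0.01% Tween-20, preformed 30 min, then compound 30 min at room temperature; top concentration 110uM. AlphaScreen streptavidin donor/nickel chelate acceptor beads (10 ug/mL final), 20 min dark, signal read.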
HP1b chromo inh: HP1-beta chromodomain-methylated histone interaction inhibition | P83916 | AlphaScreen HP1-beta / biotin-H3K9me3 peptide binding | Potency, µM (highest dose often 114 µM), actives largely listed as inhibitors | hit rate 0.56% among 390,000; note: nearly all actives have a fitted effect of over 70% in size
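HP1-beta protein (50 nM final) preincubated 30 min at room temperature with biotinylated H3(1-18)K9me3 peptide (50 nM) in PBS pH 7.4, 0.01% Tween-20, then compound added for 30 min. AlphaScreen streptavidin donor/nickel chelate acceptor beads (10 ug/mL final), 30 min dark, luminescence read.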
L3MBTL1 block: L3MBTL1 (human) inhibition. Q9Y468. AlphaScreen L3MBTL1–H3K9me1 peptide binding. Potency, µM (titrated, usually from 57.1 µM), most hits filed as inhibitors. hit rate 0.66% among 230,000; note: nearly all actives have a fitted effect of over 60% in size
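First, the protein-peptide complex forms for 30 min at room temperature (L3MBTL1 50 nM, biotinylated H3K9me1 peptide 75 nM). Next, compounds are pin-transferred and incubated 30 min. Finally, AlphaScreen beads are added and read after 30 min.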
G9a inh: G9a (human) methyltransferase inhibition; Q96KQ7; Potency, µM (titrated, usually from 102 µM), actives largely listed as inhibitors; AID 504332; G9a H3K9 monomethylation, AlphaScreen, 2 h; hit rate 8.8% among 350,000; note: nearly all actives have a fitted effect of over 75% in size
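Readings reflect AlphaScreen signal from monomethyl-H3K9 antibody detection. HMT at 20 nM; substrate b-H3K9 500 nM; cofactor SAM 20 uM; 2 h RT reaction; compounds tested as titrations in qHTS with 15 min preincubation.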
Hits are given with their value; - = inactive; ? = inconclusive; . = not tested or not shown; [ ] = remark or other dose. Compounds with a hit are over-represented: about 11% of the library has one in this group of screens. Calls come from the whole dose curve; as a rule, active = well fitted inhibition curve with a large enough effect; inconclusive = small, poorly fitted or top-dose-only effect; inactive = no such curve, though single readings can be large or run the other way.

SMILES	JMJD2A Tudor inh	BAZ2B block	HP1b chromo inh	L3MBTL1 block	G9a inh
CCc1ccc(C(=O)NNc2ccc(F)cc2)cc1	-	?	-	-	.
CCOC(=O)c1nc(NNC(=O)c2ccc([N+](=O)[O-])cc2)sc1C	?	?	-	-	45µM
COc1ccc(CN2CCNC(=O)C2CC(=O)NCCCn2cccn2)cc1C (stereo unspecified)	-	-	-	.	-[0.501 µM]
CCc1ccc(NC(=O)CN2C(=O)C(c3ccc(F)cc3)=NC2(C)C)cc1	-	-	-	.	-
O=C(CCCCCNc1nc(=S)[nH]c2ccccc12)NCCC1=CCCCC1	-	-	-	-	-
COc1ccc(NC(=O)CCCn2nc(C)c3sc4ccccc4c3c2=O)cc1	-	-	-	.	-
CCOC(=O)C1=C(N)Oc2cc(C)n(C)c(=O)c2C1c1ccncc1 (stereo unspecified)	-	-	-	-	50µM
c1ccc(CNC2=NCCCC2)cc1	?	?	?	-	14µM
Cn1ccc(-c2ccccc2)n1	-	-	-	-	-
CNCCOc1ccccc1-c1ccccc1	3.5µM	?	-	.	?
O=C(CSc1ccc([N+](=O)[O-])cc1)Nc1ccccc1N1CCOCC1	-	.	-	-	.
O=c1[nH]c2ccccc2c2oc(CCl)nc12	-	-	-	-	35.5µM
CN(Cc1ccccc1)C(=O)NC1CCCCC1	-	-	-	-	-
CCCc1nn2c(=O)cc(COC(=O)c3ccc(NC(=O)c4cccs4)cc3)nc2s1	-	-	-	.	-[12.7 µM]
CCN(CC)c1ccc(Nc2nc(N3CCOCC3)c3ccccc3n2)cc1	18µM	18µM	-	.	2.2µM
Cc1cc(O)c(-c2ccnc3cc(-c4ccccc4)nn23)cc1Cl	-	-	-	.	-
Oc1ccc2ccccc2c1C=NC1CCCCC1	-	?	-	.	8.91µM
Nc1sc(-c2ccccc2)c(Cc2ccccc2)c1C(=O)O	?	.	?	.	50µM
CN(Cc1cn(-c2ccccc2)nc1-c1cc2ccccc2o1)C(=O)CCC(=O)O	31.6µM	-	-	-	-
Cc1ccc(C)c(NC(=O)Cn2c(=O)oc3cc(S(=O)(=O)NCc4ccccc4)ccc32)c1	-	-	-	.	-
CCCN(c1c(C)n(C)n(-c2ccccc2)c1=O)S(=O)(=O)c1ccc(C)cc1	-	-	-	.	-
CCN1CCCc2cc(CN(CCN3CCOCC3)C(=S)Nc3cccc(OC)c3)ccc21	50µM	14µM	?	.	?
O=C(O)/C=C(/c1ccccc1)C(F)(F)F	-	.	-	.	.
COc1cccc(N=Nc2ccc3ccccc3c2O)c1	2.8µM	1.6µM	?	-	.
CCOc1ncccc1C(=O)OCC(=O)c1ccc(F)cc1	20µM	-	-	-	-
SMILES	JMJD2A Tudor inh	BAZ2B block	HP1b chromo inh	L3MBTL1 block	G9a inh
COc1ccc(CN2CCN(Cc3ccco3)CC2)cc1OC	20µM	28µM	?	-	8.9µM
CN(C)Cc1ccccc1Sc1ccc2c(c1)CCCC2	0.63µM	.	?	.	.
C#CCNC(=O)C1=C[C@@H](c2ccc(C(F)(F)F)cc2)[C@H](CCCO)[C@@H](OCC)O1	-	-	-	-	-
COc1ccc(CN(C(=O)c2ccccc2F)C2CCS(=O)(=O)C2)cc1 (stereo unspecified)	-	-	-	.	-
Cc1ccc(C(c2c(O)nc3n(c2=O)CCS3)c2c(O)nc3n(c2=O)CCS3)cc1	-	-	-	-	10µM
O=[N+]([O-])c1ccc(-c2cnc(SC(c3ccccc3)c3ccccc3)[nH]2)cc1	?	40µM	?	-	13µM
CC(=O)NNC(=S)NC(=O)c1ccc(C)cc1	-	?	-	-	?
O=c1c(C(c2ccc(O)cc2)c2c(O)nc3n(c2=O)CCCS3)c(O)nc2n1CCCS2	?	-	-	-	?
O=C(COc1cccc(C(F)(F)F)c1)N1CCN(c2ccc(O)cc2)CC1	56µM	.	79µM	-	7.9µM
COc1ccccc1Nc1nc(N)nc(CN2CCOCC2)n1	-	56µM	-	-	?
C=CCOc1ccc(/C=C\c2nc(O)c([N+](=O)[O-])c(=O)[nH]2)cc1OC	-	-	-	-	79.4µM
O=C(Nc1cccc([N+](=O)[O-])c1)c1ccc2ccccc2c1O	-	-	-	-	16µM
Cc1ccc(-c2onc(C)c2C)cc1S(=O)(=O)NCc1ccco1	-	-	-	.	-
O=C(c1cccc(Cl)c1)N1CCN(C2CCCCC2)CC1	7.9µM	?	?	-	.
CSc1ccc(C2Nc3cccc4cccc(c34)N2)cc1	17.8µM	50.1µM	17.8µM	-[2.29 µM]	-[0.501 µM]
CN(Cc1nccn1C)C(=O)CC1C(=O)NCCN1Cc1ccccc1C(F)(F)F (stereo unspecified)	-	-	-	-	50µM
COc1cc(C(=O)Nc2cc(-c3ccccc3)[nH]n2)cc(OC)c1OC	-	?	-	-	-
CC[C@]12c3[nH]c4cc(CCC(=O)N(C)C)ccc4c3CCN1C(=O)[C@@H](CC(=O)NCC13CC4CC(CC(C4)C1)C3)C[C@@H]2C(=O)N1CCN(C(=O)c2ccco2)CC1	-	.	-	-	.
COc1cc(NC(=O)CCc2c(C)nc3nc(-c4cc(OC)cc(OC)c4)nn3c2C)cc(OC)c1	-	-	-	.	-
O=C(Nc1nc(-c2ccccn2)cs1)c1cccc(S(=O)(=O)N2CCOCC2)c1	50µM	28µM	-	?	?
Cc1cccc(NC(=O)CCNS(=O)(=O)c2ccc3c(c2)CCCC(=O)N3)c1C	-	-	-	.	-
O=C(CC1C(=O)NCCN1Cc1ccccc1)NCCCOc1cccnc1 (stereo unspecified)	-	-	-	.	50.1µM
NC(=O)CSc1ccc2nnc(-c3ccncc3)n2n1	-	.	-	.	.
O=[N+]([O-])c1cccc(C=NNc2ccccc2)c1	40µM	.	?	.	.
O=C(c1ccncc1)N1CCC2(CCCN(c3ccncc3)C2)CC1	.	.	.	.	-[12.7 µM]
SMILES	JMJD2A Tudor inh	BAZ2B block	HP1b chromo inh	L3MBTL1 block	G9a inh
COc1ccc(C(=O)Nc2nncs2)cc1S(=O)(=O)N1CCOCC1	-	-	-	.	56µM
Cc1cc(C)n2ncc(C(=O)O)c2n1	?	?	-	-	-[12.7 µM]
Cc1cnc(CNc2cc(-c3ccc(N(C)C)cc3)ncn2)cn1	.	.	.	.	-[0.501 µM]
CN1CCCN(S(=O)(=O)c2cccc(Cl)c2Cl)CC1	-	-	-	-	45µM
CC(C)CCn1c(=O)c2sccc2n2c(CCCC(=O)Nc3ccc(C(C)C)cc3)nnc12	-	-	-	.	-
CCCCC/C=C\C/C=C\C/C=C\C/C=C\CCCC(=O)O[C@@H](CO)COCCCCCCCCCCCCCCCC	.	.	.	.	-
CC[n+]1c(-c2ccccc2)csc1Nc1c(C)n(C)n(-c2ccccc2)c1=O	-	?	-	-	?
O=C(O)c1ccccc1N/N=C/c1cc(Br)cc(Br)c1O	?	45µM	-	-	.
COc1ccc(NC(=O)Cn2ncc3c(C)n(Cc4cccc(Cl)c4)c(C)c3c2=O)cc1	-	-	-	.	-
